The record followed here is PubChem BioAssay (NCATS).

Test [1] concerns the target Cytochrome P450 2D6 (Homo sapiens) (UniProt P10635). The experiment in a line: Cytochrome P450 family 2 subfamily D member 6 (CYP2D6) small molecule antagonists: luciferase biochemical (cell-free) qHTS assay (AID 1645840; active means well fitted curve in the direction sought with a large enough effect in the repeat runs; an effect the other way counts as inactive or inconclusive; further: nearly all actives have a fitted effect of over 55% in size; further: potency means the concentration at half of the fitted maximal effect; on activity change, negative = inhibition: on the % scale 0 is the no-effect control and ±100 the full control effect). The essentials: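 P450-Glo luminescent screen: recombinant CYP2D6 enzyme–proluciferin substrate mix preincubated with compound 10 min at room temperature, then NADPH regeneration added for 1 h at room temperature. Detection reagent added for 20 min; luciferin light read as relative luminescence units.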
On the technique in general: In qHTS, concentration-response curves come from the screen itself.

For test [2], the target named is Cytochrome P450 2C9 (Homo sapiens) (UniProt P11712). The test can be described thus: Cytochrome P450 family 2 subfamily C member 9 (CYP2C9) small molecule antagonists: luciferase biochemical (cell-free) qHTS assay (AID 1645842; active means well fitted curve in the direction sought with a large enough effect in the repeat runs; an effect the other way counts as inactive or inconclusive; further: nearly all actives have a fitted effect of over 55% in size; further: potency means the concentration at half of the fitted maximal effect; on activity change, negative = inhibition: on the % scale 0 is the no-effect control and ±100 the full control effect). The essentials: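 Luminescence, after 20 min with luciferin detection reagent, reflected CYP2C9 turnover during a 1 h NADPH-driven reaction at 37C. Enzyme-substrate mix contained 0.4% bovine serum albumin and was preincubated with compound 10 min at room temperature.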
Sequence of Cytochrome P450 2C9 (Homo sapiens) (P11712 whole entry, looked up): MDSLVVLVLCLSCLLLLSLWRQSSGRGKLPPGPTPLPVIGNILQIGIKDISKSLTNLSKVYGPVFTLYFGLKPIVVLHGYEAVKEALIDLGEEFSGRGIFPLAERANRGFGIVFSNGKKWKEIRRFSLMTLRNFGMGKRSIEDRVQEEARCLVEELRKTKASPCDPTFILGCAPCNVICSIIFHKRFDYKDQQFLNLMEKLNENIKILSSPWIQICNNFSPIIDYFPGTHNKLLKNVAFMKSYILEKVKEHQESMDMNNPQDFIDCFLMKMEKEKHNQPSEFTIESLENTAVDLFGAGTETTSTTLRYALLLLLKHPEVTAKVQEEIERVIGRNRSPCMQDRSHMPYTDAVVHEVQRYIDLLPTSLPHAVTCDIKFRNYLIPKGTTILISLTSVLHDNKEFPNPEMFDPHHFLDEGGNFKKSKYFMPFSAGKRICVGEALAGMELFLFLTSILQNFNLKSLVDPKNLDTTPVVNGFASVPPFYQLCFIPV

Test [3] has as its target Glutathione peroxidase 1 (Homo sapiens) (UniProt P07203). The experiment in a line: Primary qHTS Assay for Inhibitors of Recombinant Selenoprotein Glutathione Peroxidase 1 (GPX1) (AID 1845191). Further: nearly all actives have a fitted effect of over 65% in size. The method in brief: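 10 nM GPX1 + cpd, 30 min RT; start w/ 1 mM GSH, 0.5 mM cumene hydroperoxide, 0.5 mM NADPH, 100 nM GR, 0.01% BSA; buffer 50 mM Tris-HCl pH 7.5, 2 mM EDTA, 150 mM NaCl; Fl 340/450, 0 & 15 min.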

Test [4] has as its system Zika virus NS2B-NS3 protease (unlinked complex). The test can be described thus: Primary screen GU Rhodamine qHTS for Zika virus inhibitors: Unlinked NS2B-NS3 protease assay (AID 1347159). Further: on the % scale 0 is the no-effect control and ±100 the full control effect; nearly all actives have a fitted effect of over 60% in size. The essentials: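 A qHTS format was used, with compound concentrations ranging up to 114 microM. Each compound was preincubated with 25 nM NS2B-NS3 protease, and the substrate was then added at 1.5 microM. Curves were fitted with a 4-parameter Hill model.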

Test [5] is described as follows: Primary qHTS for inhibitors of nuclear receptor binding SET domain protein 2 (NSD2) in an RCH-ACV wild type WT cells (2C) (AID 1645877). Further: nearly all actives have a fitted effect of over 70% in size. Further: potency means the concentration at half of the fitted maximal effect.
Test [6] in a line: Primary fluorescence-based thiol-reactive (MSTI) qHTS assay for identification of artifact compounds. (AID 1845221).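 Further: thiol-reactive compounds lower the probe fluorescence signal; nearly all actives have a fitted effect of over 65% in size.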 The method in brief: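 First, 4 uM MSTI in 2% DMSO/PBS pH 7.4 was dispensed; next, compounds were added; then plates sat 1 h at room temperature without light. Finally, emission at 598 nm was recorded.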
Test [7] in a line: Primary redox qHTS assay for identification of artifact compounds. (AID 1845223).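 Further: 0% = DMSO and 100% = reference compound.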 The method in brief:
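Amplex Red (25 uM) and HRP (250 mU/mL) in HBSS, with compounds for 15 min, then 250 uM DTT for 30 min, room temperature, dark. Fluorescence 525/598 nm read; normalized to DMSO and 10 uM DA3003; Hill fit.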

In test [8] the target is Guanidinoacetate N-methyltransferase (Homo sapiens) (UniProt Q14353). The test can be described thus: Confirmatory Screen for Target Class Profiling of Small Molecule Inhibitors of Methyltransferases (AID 1745852). Further: on the % scale 0 is the no-effect control and ±100 the full control effect. The conditions noted are these: activity change, negative = inhibition: at 57.3 µM (top of the series) unless noted.
Test [9] relates to Zika virus NS2B-NS3 protease (linked construct). The experiment in a line: Primary screen NINDS Rhodamine qHTS for Zika virus inhibitors (AID 1347160). Further: nearly all actives have a fitted effect of over 55% in size. On activity change, negative = inhibition: on the % scale 0 is the no-effect control and ±100 the full control effect. The method in brief:
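Kinetic fluorescence (Ex 480 nm, Em 540 nm) over 15 min with 1.5 microM Rhodamine110 peptide and 25 nM linked protease.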

Test [10] deals with HACAT. The test can be described thus: qHTS assay to identify novel small-molecules to repurpose for Merkel cell carcinoma treatment (AID 1296009). Further: nearly all actives have a fitted effect of over 60% in size. The conditions noted are these: MCC and control cell lines, CellTiter-Glo viability, 72 h; at 44.8 µM (top of the series) unless noted. The method in brief: (§1)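 After compound transfer in DMSO, plates were kept 72 hr at 37 degree celsius. Luminescent ATP signal from CellTiter-Glo served as viability measure, normalized against DMSO and no-cell controls.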

The subject of test [11] is SKOV3. The experiment in a line: Primary qHTS to identify gynecologic anti-cancer compounds using libraries of approved drugs and bioactive compounds (AID 1345084). Further: on the % scale 0 is the no-effect control and ±100 the full control effect; nearly all actives have a fitted effect of over 55% in size. The note with it: Gynecologic cancer cell panel viability, ATPlite luminescence, 48 h; series mostly up to 57.5 µM. The essentials: (§2)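 48 h compound exposure at 37 C, 5% CO2; five-point qHTS. ATPlite luminescence readout of cell ATP.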

In test [12] the test system is KB-3-1. The test can be described thus: Cytotoxic Profiling of Annotated Libraries Using Quantitative High-Throughput Screening (AID 1296008). Further: nearly all actives have a fitted effect of over 60% in size. Further: potency means the concentration at half of the fitted maximal effect. The conditions noted are these: Five cell lines viability, CellTiter-Glo ATP luminescence, 48-72 h; max response: stronger effect = lower value. The method in brief: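 Cytotoxicity was measured as CellTiter-Glo ATP luminescence, read after 10 min at room temperature. Compound treatment of the cells lasted 48 or 72 hr at 37 degrees Celsius in a qHTS format.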

Test [13] has as its system CRL-7250. The experiment in a line: qHTS assay to identify novel small-molecules to repurpose for Merkel cell carcinoma treatment (AID 1296009). Further: nearly all actives have a fitted effect of over 60% in size. The conditions noted are these: MCC and control cell lines, CellTiter-Glo viability, 72 h; series mostly up to 92 µM. The essentials:
as §1

Test [14] relates to HeLa. The test can be described thus: Primary qHTS to identify gynecologic anti-cancer compounds using libraries of approved drugs and bioactive compounds (AID 1345084). The note with it: Gynecologic cancer cell panel viability, ATPlite luminescence, 48 h; series mostly up to 57.5 µM. The method in brief: as §2

Results filed as inconclusive are left out. Active and inactive are the calls of the source. Unless noted, the call rests on the fitted dose curve; in most records, active means well fitted curve in the direction sought with a large enough effect; inconclusive means small, poorly fitted or top-dose-only effect, or another doubt; inactive means no such curve, though single readings can be large; an effect the other way counts as inactive or inconclusive.

Sequence of Glutathione peroxidase 1 (Homo sapiens) (P07203 whole entry, looked up): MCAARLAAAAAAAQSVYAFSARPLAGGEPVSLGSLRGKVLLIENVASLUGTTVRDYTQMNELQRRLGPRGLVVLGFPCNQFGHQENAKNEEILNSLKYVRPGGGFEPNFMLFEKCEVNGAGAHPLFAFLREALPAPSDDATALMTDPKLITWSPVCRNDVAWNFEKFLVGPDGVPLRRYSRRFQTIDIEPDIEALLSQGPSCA
Sequence of Cytochrome P450 2D6 (Homo sapiens) (P10635 whole entry, looked up): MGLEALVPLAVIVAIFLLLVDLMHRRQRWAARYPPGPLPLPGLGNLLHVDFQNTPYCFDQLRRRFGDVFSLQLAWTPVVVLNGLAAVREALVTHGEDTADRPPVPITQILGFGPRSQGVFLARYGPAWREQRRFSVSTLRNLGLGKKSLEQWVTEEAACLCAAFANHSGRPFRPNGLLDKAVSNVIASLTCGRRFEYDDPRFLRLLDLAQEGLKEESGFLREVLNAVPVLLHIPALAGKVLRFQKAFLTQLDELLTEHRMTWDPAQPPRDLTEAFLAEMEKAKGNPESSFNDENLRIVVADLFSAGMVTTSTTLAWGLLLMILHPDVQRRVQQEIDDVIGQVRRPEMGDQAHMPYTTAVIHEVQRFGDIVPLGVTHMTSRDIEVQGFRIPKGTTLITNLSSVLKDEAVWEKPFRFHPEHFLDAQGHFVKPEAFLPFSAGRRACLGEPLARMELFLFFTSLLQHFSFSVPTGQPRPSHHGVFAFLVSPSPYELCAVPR

Consider `O=C(CC1NCCC[C@H]1O)Cn1cnc2cc(Br)c(Cl)cc2c1=O` (stereo not given in full), for which the Potency result in test [1], in test [2] and in test [3] was “inactive” throughout.

On to `C[C@]12CC[C@H](O[C@@H]3O[C@H](CO)[C@@H](O)[C@H](O)[C@H]3O[C@@H]3O[C@H](CO)[C@@H](O)[C@H](O)[C@H]3O)CC1=CC[C@@H]1[C@@H]2CC[C@]2(C)[C@@H](C3=CC(=O)OC3)CC[C@]12O`, for which the Potency result in test [4], in [3], in [6] and in test [7] was “inactive” throughout. Also, the Potency in test [5] was 4.3 µM (active).

Turning to `CCCCN1[C@@H]2CC[C@H]1CC(OC(c1ccc(F)cc1)c1ccc(F)cc1)C2` (stereo not given in full), the Potency result in [4], in test [3], in [6] and in [7] was “inactive” throughout. Moreover, the Potency in test [1] is 0.169 µM (active); in test [5], 9.16 µM (active). In test [8], the activity change, negative = inhibition is 0%.

With `Oc1ccc2c3c1O[C@H]1c4[nH]c5c(N=C=S)cccc5c4C[C@@]4(O)[C@@H](C2)N(CC2CC2)CC[C@]314`, the Potency entry in test [9], in [3], in [6] and in test [11] was “inactive” in each case. Further, in test [10], the result was inactive.

For the compound `CN1C(=O)N(c2ccc(C#N)c(C(F)(F)F)c2)C(=O)[C@@]1(CO)c1ccccc1`, the Potency result in test [4], in [9], in test [5], in test [3], in test [6] and in test [13] was “inactive” throughout. Besides, the Potency result in test [14] and in test [11] was “inactive” in each case. The max response in [12] is 2.44% (inactive).

Turning to `c1ccc([C@@H]2C[C@H]2NC2CCNCC2)cc1`, the Potency result in [4], in test [9], in test [3], in test [6], in test [7] and in test [11] was “inactive” throughout. Moreover, in [1], the Potency was 10.7 µM (active). In addition, the max response in test [12] was -11.5% (inactive).

`CC1=CC(=O)[C@@H](O)[C@@]2(C)C1C[C@H]1OC(=O)[C@H](O)[C@@]3(O)[C@@H](C)[C@@H](O)[C@H](O)C2[C@@]13C` (stereo not given in full): the Potency entry in test [4], in [9] and in [3] was “inactive” throughout. Further, the Potency is 1.01 µM (active) in test [5] and 6.4 µM (active) in [12].

With `C#C[C@]1(O)CC[C@H]2[C@@H]3CC[C@H]4Cc5nc6nc7ccccc7n6cc5C[C@]4(C)[C@H]3CC[C@@]21C`, the Potency entry in [4], in test [3], in [6], in test [7] and in test [14] was “inactive” in each case. Further, in [5], the Potency is 11.5 µM (active). Also, the activity change, negative = inhibition in test [8] was -2.81%.

`C[C@]12CC[C@H](O)C[C@@H]1CC[C@@H]1[C@@H]2CC[C@]2(C)[C@@H](C3=CC(=O)OC3)CC[C@]12O`: the Potency result in [4], in test [9], in test [3], in test [6] and in test [7] was “inactive” each time. The Potency in test [5] is 4.5 µM (active).

With `CC(C)[C@H](NC(=O)c1nn(Cc2ccc(F)cc2)c2ccccc12)C(N)=O`, the Potency entry in test [4], in test [9], in test [5], in [3], in test [6] and in test [14] was “inactive” throughout. For the same compound, in test [11], the Potency entry was “inactive”. The results for the Potency in [1] and in test [2] were 16.9 µM (active) and 6.74 µM (active), respectively. For the same compound, the max response in [12] is 0.24% (inactive).
